Bioassay records (PubChem)
In the library only some 5.2% were active in any assay of this set; here they are far more common.
TrxR1 substrate: qHTS Assay for Substrates of Mammalian Selenoprotein Thioredoxin Reductase 1 (TrxR1): qHTS. Thioredoxin reductase 1, cytoplasmic (Rattus norvegicus), O89049. purified TrxR1 substrate turnover, NADPH consumption readout. Potency, µM (titrated, usually from 114 µM), for inactives: top-dose activity change, negative = substrate turnover. 390,000 compounds, 0.01% hits; also: nearly all actives have a fitted effect of over 50% in size
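Rat TrxR1, dispensed at 90 nM, was prereduced with 400 uM NADPH (final) for 5 min at ~22 deg C, then incubated with compound 15 min before 400 uM selenite. A first-read NADPH fluorescence drop versus no-compound background flagged substrates.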
rTrxR1 inhibitor: qHTS Assay for Inhibitors of Mammalian Selenoprotein Thioredoxin Reductase 1 (TrxR1): qHTS; Thioredoxin reductase 1, cytoplasmic (Rattus norvegicus), O89049; recombinant rTrxR1, NADPH fluorescence consumption, selenite substrate; Potency, µM (highest dose often 114 µM), for inactives: at the highest dose activity change, negative = inhibition, usual class: inhibitors; 390,000 compounds, 1% hits; AID 588453, 2011; also: nearly all actives have a fitted effect of over 65% in size
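Rat TrxR1 (90 nM in the dispensed reagent) was pre-reduced with 400 uM NADPH for 5 min at room temperature, then incubated with compound for 15 min. After 400 uM selenite was added, NADPH fluorescence (Ex 340/Em 450 nm) was followed for 8 min.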
Sfp inh: qHTS Assay for Inhibitors of Bacillus subtilis Sfp phosphopantetheinyl transferase (PPTase); Biochemical Sfp PPTase activity, qHTS; 4'-phosphopantetheinyl transferase ffp (Bacillus subtilis), Q9F4F7; Potency, µM, inactives show largest response in the series, negative = inhibition, actives largely listed as inhibitors; 310,000 compounds, 3.5% hits;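 also: the enzyme is Sfp with the accession as filed and its product quenches rhodamine fluorescence; 0% = enzyme reaction without inhibitor and -100% = no enzyme wells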
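Fluorescence-quenching assay with 15 nM Sfp, 5 uM rhodamine-CoA and 12.5 uM BHQ-2-labelled ybbR peptide in pH 7.6 Hepes/MgCl2 buffer. Enzyme was pre-incubated with compound for 15 min at room temperature. Rate was taken from the 30-min fluorescence change (525/598 nm).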
PLK1 PBD inh: qHTS for Inhibitors of PLK1-PDB (polo-like kinase 1 - polo-box domain): Primary Screen. Potency, µM, for inactives: max response, negative = inhibition, hits mostly inhibitors. 360,000 compounds, 2.8% hits. Plk1 PBD binding of FITC phosphopeptide, fluorescence polarization. AID 720504, 2013. Serine/threonine-protein kinase PLK1 (Homo sapiens), P53350; also: series mostly up to about 57 µM; nearly all actives have a fitted effect of over 65% in size
IDH1 R132H inh: qHTS for Inhibitors of mutant isocitrate dehydrogenase 1 (IDH1): qHTS. Isocitrate dehydrogenase [NADP] cytoplasmic (Homo sapiens), O75874. IDH1-R132H enzyme, NADPH consumption, diaphorase/resazurin fluorescence. Potency, µM (series often up to 76.6 µM), for inactives: at the top dose activity change, negative = inhibition, most hits filed as inhibitors. 390,000 compounds, 0.093% hits. AID 602179, 2012; also: nearly all actives have a fitted effect of over 65% in size
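IDH1-R132H (0.5 ug/mL dispensed) in pH 7.5 Tris buffer was preincubated 30 min with compound, then given a substrate mix of 0.016 mM NADPH and 2 mM alpha-KG for 80 min at room temperature; remaining NADPH was read by diaphorase/resazurin fluorescence.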
VDR inhibitor: Inhibitors of the vitamin D receptor (VDR): qHTS; Vitamin D3 receptor (Homo sapiens), P11473; VDR-SRC2-3 peptide fluorescence polarization, 2 h; Potency, µM, without a hit: max response, negative = inhibition, most hits filed as inhibitors; 400,000 compounds, 0.93% hits; AID 504847, 2011
Target sequence (P11473 whole entry, looked up): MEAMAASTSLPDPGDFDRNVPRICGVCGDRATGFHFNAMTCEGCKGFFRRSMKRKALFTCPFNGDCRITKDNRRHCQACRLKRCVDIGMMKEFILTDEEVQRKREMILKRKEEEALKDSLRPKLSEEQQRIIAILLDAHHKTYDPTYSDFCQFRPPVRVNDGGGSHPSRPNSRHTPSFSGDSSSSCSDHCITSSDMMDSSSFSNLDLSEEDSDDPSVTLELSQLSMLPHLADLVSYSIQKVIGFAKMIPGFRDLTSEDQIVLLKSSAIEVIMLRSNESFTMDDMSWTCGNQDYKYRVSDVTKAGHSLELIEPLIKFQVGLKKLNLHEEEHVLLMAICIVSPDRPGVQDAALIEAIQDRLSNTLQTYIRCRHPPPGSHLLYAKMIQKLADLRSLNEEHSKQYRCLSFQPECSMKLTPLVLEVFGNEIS
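Fluorescence polarization assay of small-molecule disruption of VDR binding to coregulator peptide SRC2-3. Compounds and controls pin-transferred, then read after 2 h incubation at ambient room temperature.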
Active calls of the source: *; i = inactive; ? = inconclusive; . = no result shown; ! = a repeat was not active; [ ] = dose if it differs, or a comment. Calls follow the shape of the dose curve; as a rule, active = well fitted curve in the direction sought with a large enough effect; inconclusive = small, poorly fitted or top-dose-only effect, or another doubt; inactive = no such curve, though single readings can be large; an effect the other way counts as inactive or inconclusive. Unless noted, % is scaled to controls: 0 for no effect and ±100 for the full control effect; potency is read from the fitted curve at half-maximal effect.

SMILES	TrxR1 substrate	rTrxR1 inhibitor	Sfp inh	PLK1 PBD inh	IDH1 R132H inh	VDR inhibitor
Clc1ccc(SCc2cn3ccsc3n2)cc1	-7%	8%	-4%	-27%	3%	14%
CC(=O)N[C@@H](CSC/C=C(\C)CC/C=C(\C)CCC=C(C)C)C(=O)O	.	.	?	.	.	50µM*!
Cc1ccc2c(c1)-c1c(ssc1=S)C(C)(C)N2C(=O)CSC1=NCCS1	-5%	15%	-2%	-2%	-1%	3%
Cc1sc2nc3ccc(N4CCCC4)nn3c(=O)c2c1C	25%	-7%	25µM*	?	11%	-22%
O=C(/C=C/c1ccc([N+](=O)[O-])cc1)/C=C/c1ccco1	.	.	50µM*	.	.	.
CC(OC(=O)c1ccccc1O)C(=O)Nc1ccc(Cl)cn1 (configuration not stated)	8%	22%[57.1 µM]	-6%	19µM*	3%	?
COC(=O)/C(=C(/F)Sc1cc(C)c(O)c(C)c1)C(F)(F)F	-2%	15%	12%	3.8µM*	?	1%
O=c1[nH]c(=S)[nH]c2n[nH]nc12	-6%	?	.	.	.	.
CC(C)Cn1nnnc1S(=O)(=O)Cc1cccc(C#N)c1	.	.	10%	.	.	8%
COc1ccc(S(=O)(=O)n2nc(-c3ccco3)nc2NCc2ccc(C(C)C)cc2)cc1	-3%	7%	.	.	-3%	8%
CCOC(=O)/C(=C\c1cccnc1)C(=O)c1cc(C(C)=O)c(Nc2ccccc2)s1	-6%	3.2µM*	40µM*	?	?	7.9µM*
C=CC[C@H](c1ccc(F)cc1)N(CC(C)C)S(=O)(=O)C=C	-8%	0%	.	.	.	.
Cc1ccc2nc(SCC(=O)c3ccc(O)cc3O)[nH]c2c1	-1%	6%	50µM*	1%	10%	-9%
CC(/C=C1\SC(=S)N(CC(=O)N2CCN(c3ccccc3)CC2)C1=O)=C\c1ccccc1	5%	19%	20%	-14%	-5%	-3%
CCSc1nnc(NC(=O)C2CCCN(S(=O)(=O)c3cnc[nH]3)C2)s1 (configuration not stated)	-1%	19%	-10%	30µM*	14%	-4%
O=C(CSc1cccc[n+]1[O-])c1cccs1	-11%	?	4%	24µM*	9%	7%
CC(=O)Nc1ccc(SC[C@H](Cc2ccccc2)N2CCN(CC(C)C)CCC2=O)cc1	-6%	4%	-17%	34µM*	4%	-9%
Cn1nc(C(=O)Nc2nc(-c3ccccn3)cs2)c2ccccc2c1=O	-8%	-2%	.	13µM*	-2%	?
O=C(CCl)Nc1ccccc1Sc1ccccc1	-3%	40µM*	-17%	-5%	6%	4%
CCC(C)n1c(OC)nc2c1c(=O)n(C)c(=O)n2C (configuration not stated)	6%[11.4 µM]	1%[11.4 µM]	21%	2.7µM*	10%	?
N#Cc1c(SCC(=O)Nc2ccccc2C(F)(F)F)sc2c(O)cc(=O)[nH]c12	-1%	-9%	14µM*	-17%	-1%	22%
CN(Cc1ccccc1)c1ncnc2ccc(Br)cc12	10%[57.1 µM]	-17%	11%	2.7µM*	10%	-17%
CCCN(CCC)C(=O)C1CCN(c2cc(C)nc3c(-c4ccc(Cl)cc4)c(C)nn23)CC1	7%	19%	.	.	-1%	-9%
COC(=O)c1ccc(C(=O)OC)c(NC(=O)c2ccc(-c3ccccc3)s2)c1	36%	5%	.	.	17%	11%
Brc1cccc(OCCn2ccnc2)c1	1%	8%	56µM*	?	4%	-12%
SMILES	TrxR1 substrate	rTrxR1 inhibitor	Sfp inh	PLK1 PBD inh	IDH1 R132H inh	VDR inhibitor
O=C(c1ccco1)N(CCO)Cc1cc2cc3c(cc2[nH]c1=O)OCO3	51%	2%[57.1 µM]	3%	-7%	-2%	4%
CC(C)(C)OC(=O)NCCC(=O)Oc1ccc2ccc(=O)oc2c1	102%	50µM*	10%	-3%	0%	-5%
Cc1cc(C)c2nc(N3CCCN(C(=O)c4ccco4)CC3)c(C#N)cc2c1	23%	10µM*	45µM*	?	0%	79µM*
CCOc1ccc(NC(=O)NCCCN2CCN(c3ccc(F)cc3)CC2)cc1	-7%	5%	.	.	-2%	-8%
CCOC(=O)C1C2C=CC3(CN(Cc4cccs4)C(=O)C13)O2 (configuration not stated)	-1%	-13%	12%	17µM*	1%	-8%
COc1ccc(C(=O)Cn2c(N3CCOCC3)nc3c2c(=O)n(C)c(=O)n3C)cc1	.	.	21%	.	.	.
O=C(NCc1ccccn1)C1(C(F)(F)F)C/C(=C\Cc2ccccc2)CCCO1 (configuration not stated)	13%	-12%	56µM*	.	.	-2%
COC(=O)N1C(=O)[C@@](c2ccc(OC)cc2)(C(C)C)N1C(=O)OC	4%[57.1 µM]	28µM*	9%	-26%	-5%	14%
COc1ccc(S(=O)(=O)N2CCC(C(=O)N[C@@H](C)C(=O)NC3CCCC3)CC2)cc1	-6%	10%	2%	19µM*	-6%	?
CC1(C)CCC(=O)c2ccccc21	5%[57.1 µM]	7%[57.1 µM]	.	-7%	0%	-18%
CCOc1cc(C(=S)N2CCOCC2)ccc1OS(=O)(=O)c1ccccc1	-12%	-7%	-11%	-5%	3%	-5%
O=C(c1ccccc1)c1coc2ccc(O)c(CN3CCOCC3)c12	3%	-30%	7%	21µM*	-2%	-11%
CO[C@H]1C[C@@H]2CC[C@@H](C)[C@@](O)(O2)C(=O)C(=O)N2CCCC[C@H]2C(=O)O[C@H]([C@H](C)C[C@@H]2CC[C@@H](O)[C@H](OC)C2)CC(=O)[C@H](C)/C=C(\C)[C@@H](O)[C@@H](OC)C(=O)[C@H](C)C[C@H](C)/C=C/C=C/C=C/1C	-6%	-16%	-2%	.	.	-20%
CC(C)C(=O)NC(=S)Nc1sc2c(c1C(N)=O)CCCC2	-12%	?	?	19µM*	-8%	?
O=C(O)c1ccccc1NCc1ccco1	56%	16%[57.1 µM]	14%	-3%	11%	-27%
COC(=O)c1ccc2nc(-c3ccc(F)cc3)c(Cc3cccc(F)c3)n2c1	.	.	.	17%	.	.
Fc1ccc2cc(-c3ccsc3)ncc2c1	5%	-16%	.	-18%	4%	-3%
